This passage reports Potency results from PubChem BioAssay AID2289 (National Center for Advancing Translational Sciences (NCATS), 2010).

Where “and” joins values, the source holds several entries; their conditions need not be identical. Equal entries are not always repeated. The whole screen tested about 340,000 compounds, of which about 3,300 (0.97%) were called active. Roughly 9% stayed inconclusive and do not appear here. Calls follow the shape of the dose curve; as a rule, active = well fitted inhibition curve with a large enough effect; inconclusive = small, poorly fitted or top-dose-only effect, or effect the other way; inactive = flat fitted curve, though single readings scatter. The list shows a part of the results.
Potency is read from the fitted curve at half-maximal effect.

This assay in a line: qHTS Assay for Modulators of miRNAs and/or Inhibitors of miR-21. Also: nearly all actives have a fitted effect of over 55% in size. The conditions noted are these: HeLa miR-21-FLuc reporter, luciferase luminescence, 48 h; actives lower the signal. The method, boiled down: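 Using DMEM plus 10% FBS, HeLa miR-21-FLuc cells are incubated with test compounds (final up to about 40uM) for 48 hours; firefly luciferase signal is then imaged following reagent-mediated lysis.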
For the compound `Cc1ccc(Cn2nc(C)cc2C(=O)Nc2ccccc2Cl)cc1`, the Potency is 7.36 µM (active). The result for `COC(=O)c1ccc(COc2ccc(C)c(C)c2)o1` reads 14.7 µM (active); that for `CC(C)c1ccc(NC(=O)C2=NNC(=O)CC2)cc1`, 2.33 µM (active). The result for `CCn1cnc2sc(-c3ccccc3)cc2c1=O` reads 1.47 µM (active). Consider `C(#Cc1ccccc1)Cn1nnc2ccccc21`, for which the Potency was 13.1 µM (active).

`CC12CN3CCN(CC(C3)/C1=N\NC(=O)c1ccccc1N)C2`: the Potency is 10.4 µM (active). Under `O=C(N/N=C/c1cccc(F)c1)NC1CCCCC1` stands 16.5 µM (active); under `c1ccc(CN2CCN(c3nc4ccccc4s3)CC2)cc1`, 1.31 µM (active); under `CN(C(=O)c1ccco1)c1nnc(C23CC4CC(CC(C4)C2)C3)s1`, 8.26 µM (active). As to `CCCNc1ccc(C(=O)OCC)cc1[N+](=O)[O-]`, the Potency was 16.5 µM (active). With `CCOc1ccc(NC(=O)c2cccs2)c([N+](=O)[O-])c1`, the Potency was 0.826 µM (active). The result for `Cc1nn(-c2nc3ccccc3[nH]2)c(N)c1-c1ccccc1` reads 0.414 µM (active); that for `Nc1ccc2nc3c(=O)n(C4CCCCC4)c(=O)[nH]c3nc2c1`, 14.7 µM (active); that for `O=C(CC12CCC(CC1)C2)NCc1ccc2c(c1)OCO2`, 16.5 µM (active).

In the case of `O=[N+]([O-])c1ccccc1OCCCn1cnc2ccccc21`, the Potency was 2.93 µM (active). In the case of `CCOCCCNC(=O)c1cccc(OC2CCN(S(C)(=O)=O)CC2)c1`, the Potency is 5.85 µM (active).

On to `CC(C)(C)n1cnc2cc(NC(=O)c3cccs3)ccc21`, for which the Potency was 1.65 µM (active). The result for `O=C(N=C1c2ccccc2CN1c1cccc(Cl)c1)c1cccnc1` reads 4.65 µM (active). With `Fc1ccc(-c2nc(-c3cnccn3)no2)c(Cl)c1`, the Potency is 0.464 µM (active). Regarding `O=C(Nc1ccc2ncccc2c1)c1ccccc1Br`, the Potency was 1.65 µM (active). The result for `COc1cc(/C=N/O)ccc1OCc1ccc(Cl)cc1` reads 0.369 µM (active); that for `COc1ccccc1/C=N/Nc1nncc2ccccc12`, 4.65 µM (active).

Take `COc1ccc(NC(=O)Nc2ccccc2F)cc1Cl`: the Potency is 2.07 µM (active).

Take `O=C(O)c1ccc(N/N=C/C=C/c2ccccc2[N+](=O)[O-])cc1`: the Potency is 4.65 µM (active). The result for `CC(C)c1ccc(NC(=S)NN2CCOCC2)cc1` reads 16.5 µM (active). Under `Cc1ccc2c(CN3CCC(C)CC3)cc(=O)oc2c1` stands 5.21 µM (active); under `Oc1ccc(/C=N/Nc2ccc(C(F)(F)F)cn2)cc1O`, 10.4 µM (active); under `COc1ccccc1NC(=O)Nc1nc2ccc(S(N)(=O)=O)cc2s1`, 4.14 µM (active). Under `COc1ccc(OCc2cc(C(=O)N3CCCC(OC)C3)no2)c2ccccc12` (stereo unspecified) stands 16.5 µM (active); under `CC(C)Sc1nc(N)nc(-c2cccs2)c1C#N`, 2.93 µM (active); under `O=C(NC(=S)Nc1ccc2c(c1)OCCO2)c1cccc(Br)c1`, 3.69 µM (active).

Take `Cc1ccc(CSc2ccc(-c3ccco3)nn2)cc1`: the Potency was 6.56 µM (active). Under `CCOC(=O)c1cc2c(nc1N)CC(C)(CC)OC2` (stereo unspecified) stands 7.36 µM (active); under `Fc1cccc(CSc2ccc(-c3ccco3)nn2)c1`, 16.5 µM (active); under `C(=C\c1ccco1)/c1ccc2ccccc2n1`, 0.656 µM (active). Under `O=C(N/N=C1/CC2C=CCC12)c1cccs1` (stereo unspecified) stands 11.7 µM (active).

Take `O=C(Nc1cccc(O)c1)c1c(O)c2ccccc2[nH]c1=O`: the Potency is 1.47 µM (active). The result for `COc1ccccc1C(=O)OCc1cc(=O)n2nc(C3CC3)sc2n1` reads 13.1 µM (active); that for `Cc1ccc(S(=O)(=O)Oc2cccc(/C=N/Nc3ccc(C(=O)O)cc3)c2)cc1`, 13.1 µM (active). Under `Cn1cc(C(=O)Nc2ccc3c(c2)CCC3)cn1` stands 7.36 µM (active).

In the case of `CCC(=O)Nc1nnc(/C=C/c2ccccc2)s1`, the Potency was 13.1 µM (active).

On to `CCCc1ccc(OCc2ccc(C(=O)OC)o2)c(OC)c1`, for which the Potency is 7.36 µM (active). The result for `O=C(Nc1ccc(N2CCOCC2)c(Cl)c1)C1CCCCC1` reads 16.5 µM (active). The result for `Cc1ccc2nc(-c3ccc(C)c(NC(=O)CSc4ccc(Cl)cc4)c3)oc2c1` reads 2.07 µM (active); that for `CCn1cnc2cc(NCc3ccc(Cl)cc3)ccc21`, 3.69 µM (active); that for `O=C(c1ccco1)N1CCc2ccccc21`, 5.85 µM (active).

As for `COc1ccccc1N=c1oc2cc(O)ccc2cc1C(=O)NCC1CCCO1` (stereo unspecified), the Potency is 9.27 µM (active). Consider `Cn1c(=O)n(C)c2cc(NS(=O)(=O)c3ccc(F)cc3)c(NCc3ccccc3)cc21`, for which the Potency is 9.27 µM (active). Under `CCOC(=O)c1sc2nc3c(cc2c1N)COC(C)(C)C3` stands 1.17 µM (active); under `Cc1cc(O)c(C2=Nc3ccccc3SC(c3ccc(Cl)cc3)C2)c(=O)o1` (stereo unspecified), 1.65 µM (active); under `Cc1ccc2c3c([nH]c2c1C)-c1nonc1CC3`, 7.36 µM (active). The result for `Cc1ccc(-n2c(C)cc(/C=C3\SC(=O)NC3=O)c2C)cc1` reads 1.47 µM (active). The result for `COc1ccc(-n2c(C)cc(/C=C3\SC(=O)NC3=O)c2C)cc1` reads 5.85 µM (active). Turning to `Cc1cc(N2CCOCC2)ccc1/C=C1/SC(=O)NC1=O`, the Potency was 4.65 µM (active). Under `O=C1NC(=S)N/C1=C\c1ccc(N2CCOCC2)cc1` stands 13.1 µM (active); under `Cc1ccc(/C=N/NC(=O)CSc2nc3ccccc3o2)cc1`, 11.7 µM (active); under `CCOc1cccc2cc(-c3csc(NC(=O)CCC(=O)NCCCN4CCC(C)CC4)n3)c(=O)oc12`, 1.17 µM (active).

As for `CCOc1ccc(/C=C/c2nc(C#N)c(N(C)C)o2)cc1`, the Potency is 0.329 µM (active).

With `COc1ccccc1/C=C/c1nc(C#N)c(N(C)C)o1`, the Potency is 927 nM (active) and 1.65 µM (active). The result for `CN(C)c1oc(/C=C/c2ccccc2)nc1C#N` reads 5.85 µM (active); that for `COc1ccc(Nc2oc(/C=C/c3ccccc3OC)nc2C#N)cc1`, 13.1 µM (active).

As to `CCCCN1C(=O)/C(=C/C=C2\SCCN2C)SC1=S`, the Potency is 5.21 µM (active).

For `CCN1C(=O)/C(=C/C=C2/SCCN2C)SC1=S`, the Potency was 0.185 µM (active). Under `CN1C(=O)/C(=C/C=C2\SCCN2C)SC1=S` stands 0.464 µM (active); under `Cc1nc(NC(=O)c2cc3c(s2)CCCCC3)sc1C(=O)N(C)C`, 7.36 µM (active). For `Fc1cccc(C2NN=C(c3ccccc3)S2)c1` (stereo unspecified), the Potency is 0.585 µM (active).
